Experiment [1] concerns the target Phospholipid hydroperoxide glutathione peroxidase GPX4 (Homo sapiens) (UniProt P36969). Briefly: Primary qHTS Assay for Inhibitors of Recombinant Selenoprotein Glutathione Peroxidase 4 (GPX4) (AID 1845192). For activity change, negative = inhibition: % is set by controls: 0 for no effect and ±100 for the full control effect. Note: nearly all actives have a fitted effect of over 65% in size. Put shortly: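 NADPH consumption, followed by fluorescence at 340/450 nm between 0 and 15 min, reports GPX4 activity via coupled glutathione reductase (100 nM). Enzyme 200 nM was pre-exposed to compound 30 min; 0.5 mM cumene hydroperoxide and 1 mM GSH served as substrates.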
(In qHTS, concentration-response curves come from the screen itself.)

The nature of experiment [2]: Quantitative High-Throughput drug screen in 47 multiple myeloma cell lines against the NCATS MIPE library collection: FR4_PLB cell viability assay (AID 1918924; note: nearly all actives have a fitted effect of over 35% in size). Summed up: (§1)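 Luminescent ATP measurement with CellTiter-Glo gives viability, scaled between DMSO-only wells (100%) and media-only wells (0%). Cells, 500 per well, faced library compounds for 48 hours at 37C.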

A short description of experiment [3]: Quantitative High-Throughput drug screen in 47 multiple myeloma cell lines against the NCATS MIPE library collection: EJM_DSMZ cell viability assay (AID 1918926; note: nearly all actives have a fitted effect of over 30% in size). Put shortly:
(§2)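 Myeloma cells (500 per well) were exposed to MIPE 4.0 compounds by pin transfer and incubated 48 hours at 37C, 5% CO2. Viability was read as ATP by CellTiter-Glo luminescence, normalised to DMSO (100%) and media-only (0%) wells.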

Experiment [4] in a line: Quantitative High-Throughput drug screen in 47 multiple myeloma cell lines against the NCATS MIPE library collection: KMM1_JCRB cell viability assay (AID 1918960). Note: nearly all actives have a fitted effect of over 30% in size. Put shortly: (§3)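 Myeloma cells at 500 per well in 1536-well format treated with MIPE 4.0 library by pin transfer for 48 h at 37C, 5% CO2. Viability from ATP luminescence (CellTiter-Glo), normalized to DMSO (100%) and media-only (0%) wells.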

Experiment [5] is described as follows: Quantitative High-Throughput drug screen in 47 multiple myeloma cell lines against the NCATS MIPE library collection: KHM11_PLB cell viability assay (AID 1918962). Note: nearly all actives have a fitted effect of over 35% in size. Put shortly:
as §1

Experiment [6] in a line: Quantitative High-Throughput drug screen in 47 multiple myeloma cell lines against the NCATS MIPE library collection: INA6_PLB cell viability assay (AID 1918965; note: nearly all actives have a fitted effect of over 55% in size). Put shortly: (§4)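 Steps: seed 500 cells per well; pin-transfer MIPE 4.0 library; incubate 48 h at 37C, 5% CO2, humidified; add CellTiter-Glo, 5 min room temperature; read luminescence.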
A short description of experiment [7]: Quantitative High-Throughput drug screen in 47 multiple myeloma cell lines against the NCATS MIPE library collection: JJN3_DSMZ cell viability assay (AID 1918966; note: nearly all actives have a fitted effect of over 50% in size). Summed up: as §2
Experiment [8] in a line: Quantitative High-Throughput drug screen in 47 multiple myeloma cell lines against the NCATS MIPE library collection: H1112_PLB cell viability assay (AID 1918967; note: nearly all actives have a fitted effect of over 30% in size). Put shortly: as §2
Experiment [9] is described as follows: Quantitative High-Throughput drug screen in 47 multiple myeloma cell lines against the NCATS MIPE library collection: Karpas417_ECACC cell viability assay (AID 1918961). Particulars: Karpas417 myeloma viability, CellTiter-Glo ATP luminescence, 48 h; viability (% of DMSO): at 45.8 µM (top of the series). Summed up:
as §4
Background: ATP-based viability assays read luminescence as a measure of living cells.

Experiment [10] is described as follows: Quantitative High-Throughput drug screen in 47 multiple myeloma cell lines against the NCATS MIPE library collection: JIM1_ECACC cell viability assay (AID 1918964). Summed up: as §2
A short description of experiment [11]: Quantitative High-Throughput drug screen in 47 multiple myeloma cell lines against the NCATS MIPE library collection: Delta47_JCRB cell viability assay (AID 1918925; note: nearly all actives have a fitted effect of over 45% in size). Put shortly:
as §2

The nature of experiment [12]: Quantitative High-Throughput drug screen in 47 multiple myeloma cell lines against the NCATS MIPE library collection: ARP1_JJKsccF8 cell viability assay (AID 1918928; note: nearly all actives have a fitted effect of over 40% in size). Put shortly: as §3
Experiment [13] is described as follows: Quantitative High-Throughput drug screen in 47 multiple myeloma cell lines against the NCATS MIPE library collection: ARD_JJKsccE7 cell viability assay (AID 1918929). Summed up:
as §2

Experiment [14] is described as follows: Quantitative High-Throughput drug screen in 47 multiple myeloma cell lines against the NCATS MIPE library collection: Karpas620_DSMZ cell viability assay (AID 1918959). Note: nearly all actives have a fitted effect of over 30% in size. Put shortly:
as §1

Experiment [15] in a line: Quantitative High-Throughput drug screen in 47 multiple myeloma cell lines against the NCATS MIPE library collection: JIM3_ECACC cell viability assay (AID 1918963; note: nearly all actives have a fitted effect of over 35% in size). Summed up:
as §1

A short description of experiment [16]: Quantitative High-Throughput drug screen in 47 multiple myeloma cell lines against the NCATS MIPE library collection: AMO1_DSMZ cell viability assay (AID 1918927; note: nearly all actives have a fitted effect of over 30% in size). Put shortly: as §2

Results filed as inconclusive are left out. Values without a mark were called inactive. Activity calls are given as the source filed them. Calls come from the whole dose curve; as a rule, active = well fitted curve in the direction sought with a large enough effect; inconclusive = small, poorly fitted or top-dose-only effect, or another doubt; inactive = no such curve, though single readings can be large; an effect the other way counts as inactive or inconclusive.
Potency is the fitted concentration of half-maximal effect.

Sequence of Phospholipid hydroperoxide glutathione peroxidase GPX4 (Homo sapiens) (P36969 whole entry, looked up): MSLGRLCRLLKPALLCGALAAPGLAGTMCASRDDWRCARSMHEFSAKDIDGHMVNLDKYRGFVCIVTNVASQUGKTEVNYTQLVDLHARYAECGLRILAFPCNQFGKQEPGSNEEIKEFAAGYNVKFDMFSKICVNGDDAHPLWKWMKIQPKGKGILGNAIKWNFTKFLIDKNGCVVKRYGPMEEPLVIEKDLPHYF

As for `CSc1cccc(Nc2ncc3cc(-c4c(Cl)cccc4Cl)c(=O)n(C)c3n2)c1`, the Potency entry in [1] and in experiment [8] was “inactive” in each case. The Potency in experiment [2] was 372 nM (active); in [3], 6620 nM (active); in experiment [4], 59 nM (active); in experiment [5], 33.2 nM (active); in experiment [6], 59 nM (active); in [7] it was 3320 nM (active).

Regarding `N#Cc1c(N(CC(=O)O)CC(=O)O)sc(C(=O)O)c1CC(=O)O`, the activity change, negative = inhibition in experiment [1] is 4.92% [at 0.409 µM]. The Potency entry in experiment [2], in experiment [3], in [9] and in experiment [5] was “inactive” in each case. In addition, the Potency in experiment [10] is 5900 nM (active); in experiment [6], 14800 nM (active).

In the case of `CC(C)(F)C[C@H](N[C@@H](c1ccc(-c2ccc(S(C)(=O)=O)cc2)cc1)C(F)(F)F)C(=O)NC1(C#N)CC1`, the Potency entry in experiment [1], in [11], in experiment [3], in [12], in experiment [13] and in experiment [14] was “inactive” in each case. For the same compound, in experiment [8], the Potency result was “inactive”. Further, the Potency in experiment [15] was 83.3 nM (active).

Regarding `CC[C@]1(O)C[C@H]2CN(CCC3=c4ccccc4=N[C]3[C@@](C(=O)OC)(c3cc4c(cc3OC)N(C)[C@H]3[C@@](O)(C(N)=O)[C@H](O)[C@]5(CC)C=CCN6CC[C@]43[C@@H]65)C2)C1`, the Potency result in experiment [1] and in experiment [2] was “inactive” in each case. Besides, the Potency in experiment [16] is 833 nM (active); in [12], 10.5 nM (active); in experiment [13] it was 118 nM (active); in experiment [4], 105 nM (active); in experiment [7] it was 372 nM (active); in [8] it was 33.2 nM (active).

For the compound `CN1CCN(c2ncc(-c3cc(Cl)cc(Cl)c3Cl)c(N)n2)CC1`, the Potency entry in experiment [1], in [2], in [12], in experiment [13] and in [15] was “inactive” each time. Moreover, the Potency in [11] is 23500 nM (active); in experiment [10] it was 23500 nM (active); in experiment [6], 13200 nM (active).

As to `CC(=O)NCCC(=O)N[C@@H](CCC(N)=O)C(=O)N[C@@H](CO)C(=O)N[C@@H](CCC(N)=O)C(=O)N[C@@H](CCC(N)=O)C(=O)N[C@H](C(=O)N[C@@H](Cc1ccccc1)C(=O)N[C@]1(C)CCCCCCC=CCCC[C@@](C)(C(=O)N[C@@H](CCC(N)=O)C(=O)N[C@@H](CC(N)=O)C(N)=O)NC(=O)[C@H](CC(C)C)NC(=O)[C@H](CC(C)C)NC(=O)[C@@H](CCCNC(=N)N)NC(=O)[C@H](Cc2c[nH]c3ccccc23)NC(=O)[C@H](CC(C)C)NC(=O)[C@H](CC(N)=O)NC1=O)[C@H](C)O`, the Potency result in experiment [1], in experiment [13], in experiment [14] and in experiment [4] was “inactive” in each case. For the same compound, the Potency in experiment [11] is 20900 nM (active); in [3] it was 18700 nM (active); in experiment [12], 20900 nM (active); in experiment [5], 18700 nM (active); in experiment [15] it was 20900 nM (active); in experiment [10], 7430 nM (active). For the same compound, the Potency in experiment [6] was 20900 nM (active); in experiment [7], 14800 nM (active).

With `COc1cc2c(cc1OC)CC(=O)N(CCCN(C)C[C@H]1Cc3cc(OC)c(OC)cc31)CC2`, the Potency entry in experiment [1], in [2], in [15] and in [6] was “inactive” each time. Moreover, the Potency in [13] was 16600 nM (active); in experiment [8] it was 3720 nM (active).

Regarding `C=CCc1cccc(C=NNC(=O)CN2CCN(Cc3ccccc3)CC2)c1O`, the Potency result in experiment [1] was “inactive”. Moreover, the Potency in [11] was 18700 nM (active); in [16], 5260 nM (active); in experiment [12], 9350 nM (active); in experiment [13], 9350 nM (active); in experiment [4], 5260 nM (active); in [5] it was 20900 nM (active). In addition, the Potency was 23500 nM (active) in experiment [15] and 14800 nM (active) in experiment [6].

In the case of `CN1C(=O)C[C@H](C(=O)N[C@@H](Cc2cnc[nH]2)C(=O)N2CCC[C@@H]2C(N)=O)NC1=O`, the Potency entry in [1], in [3], in experiment [13], in experiment [5] and in [8] was “inactive” each time.

As to `CCC(=O)NCC[C@@H]1CCc2ccc3c(c21)CCO3`, the Potency result in experiment [1], in experiment [11], in experiment [3], in experiment [13], in experiment [14] and in experiment [4] was “inactive” each time. The Potency in experiment [5] and in [15] was 13200 nM (active) throughout.

Take `COc1cc([C@@H]2c3cc4c(cc3[C@@H](O[C@@H]3O[C@@H]5CO[C@@H](C)O[C@@H]5[C@H](O)[C@@H]3O)[C@H]3COC(=O)[C@H]23)OCO4)cc(OC)c1O`: the Potency entry in experiment [1], in experiment [13], in experiment [5] and in [7] was “inactive” throughout. Also, the Potency in [6] is 332 nM (active).

For the compound `COc1cc2nccc(Oc3ccc(NC(=O)Nc4ccc(F)cc4F)c(F)c3)c2cc1OC`, the Potency entry in [1], in experiment [16], in experiment [12], in experiment [13], in [14] and in experiment [4] was “inactive” in each case. In addition, the Potency entry in experiment [15] and in [8] was “inactive” in each case. The Potency in [7] is 20900 nM (active).

For `COC(=O)Nc1ccc(-c2nc(N3CCOCC3)c3cnn(C4CCN(C(=O)OC)CC4)c3n2)cc1`, the Potency entry in experiment [1] was “inactive”. Further, the Potency was 6620 nM (active) in experiment [3]; 662 nM (active) in [12]; 526 nM (active) in experiment [13]; 469 nM (active) in experiment [4]; 83.3 nM (active) in [5]; 264 nM (active) in experiment [15]. The Potency is 93.5 nM (active) in experiment [6], 935 nM (active) in experiment [7] and 66.2 nM (active) in experiment [8].

`CC[C@H](C=C[C@@H](C)[C@H]1CC[C@H]2[C@@H]3CC=C4C[C@@H](O)CC[C@]4(C)[C@@H]3CC[C@]12C)C(C)C`: the Potency entry in experiment [1], in experiment [12], in experiment [13], in [4], in [5] and in experiment [7] was “inactive” each time. The Potency entry in experiment [8] was “inactive”. Moreover, the Potency in experiment [3] was 7240 nM (active); in experiment [6], 1620 nM (active).

With `CC1CNc2c(cccc2S(=O)(=O)N[C@@H](CCCN=C(N)N)C(=O)N2CC[C@@H](C)C[C@@H]2C(=O)O)C1` (stereo not given in full), the Potency result in experiment [1], in [3], in experiment [13], in experiment [5], in experiment [15] and in experiment [6] was “inactive” throughout. The Potency result in experiment [7] and in [8] was “inactive” throughout.

For the compound `CO[C@@H]1C(N(C)C(=O)c2ccccc2)C[C@H]2O[C@]1(C)n1c3ccccc3c3c4c(c5c6ccccc6n2c5c31)C(=O)NC4=O` (stereo not given in full), the Potency was 18000 nM (active) in [1], 1870 nM (active) in experiment [11], 1870 nM (active) in experiment [13] and 6620 nM (active) in experiment [15]. The Potency entry in experiment [14] was “inactive”.

Consider `COc1c(C)cnc(Cn2cnc3c(Cl)nc(N)nc32)c1C`, for which the Potency result in [1] was “inactive”. In addition, the Potency in experiment [11] was 264 nM (active); in experiment [16], 83.3 nM (active); in experiment [12], 118 nM (active); in experiment [13], 41.8 nM (active); in [14], 209 nM (active); in experiment [4] it was 59 nM (active). For the same compound, the Potency in experiment [9] was 23.5 nM (active); in experiment [5], 105 nM (active); in experiment [15], 148 nM (active); in experiment [6], 148 nM (active); in [7] it was 166 nM (active); in experiment [8], 132 nM (active).

Regarding `Cc1ccc(C(=O)N(CCCN)[C@@H](c2oc3cc(Cl)ccc3c(=O)c2Cc2ccccc2)C(C)C)cc1`, the Potency result in experiment [1] and in [15] was “inactive” in each case. Besides, the Potency in [16] was 1 nM (active); in experiment [13] it was 1 nM (active); in experiment [4], 1 nM (active); in [5], 9350 nM (active); in experiment [7], 18700 nM (active).

The values are drawn from PubChem BioAssay (NCATS).
